High-throughput results: PubChem BioAssay, National Center for Advancing Translational Sciences (NCATS)
Rows were chosen to be rich in hits. Some 19% of all compounds tested hit in one or more screens of this group.
TDP1 cell CPT: growth inhibition of DT40 Tdp1-/-;hTDP1 cells with camptothecin (screen for TDP1 inhibitors); Potency, µM (titrated, usually from 46.2 µM), without a hit: top-dose activity change, negative = growth inhibition, most hits filed as inhibitors; actives 12% (n = 420,000); chicken DT40 Tdp1-/-;hTDP1 cells + 20 nM CPT, ATP luminescence, 48 h; also: potency is read from the fitted curve at half-maximal effect; nearly all actives have a fitted effect of over 55% in size
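Cell growth measured by CellTiter-Glo luminescence after a minimum 48 h, 37 C compound exposure with 20 nM CPT in Tdp1-knockout DT40 cells stably expressing hTDP1, seeded 400/well; qHTS titration format.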
HT1080 IDH1KD tx: HT-1080 IDH1 knockdown cell toxicity (counter line); HT-1080 IDH1 knockdown viability, ATP luminescence, 48 h; Potency, µM (highest dose often 46.1 µM), inactives show at the top dose activity, negative = toxicity, most hits filed as cytotoxic; actives 2% (n = 360,000);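 also: potency is read from the fitted curve at half-maximal effect; 0% = DMSO wells and -100% = cell-free medium wells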
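In this qHTS, HT-1080 cells depleted of IDH1 are exposed for 48 h at 37 °C to compound titrations. Toxicity is scored from CellTiter-Glo luminescence, with DMSO as full viability and medium alone as none.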
HT1080-NT tox: kills 2HG-producing HT-1080-NT fibrosarcoma cells; HT-1080-NT fibrosarcoma viability, CellTiter-Glo ATP luminescence, 48 h; Potency, µM (highest dose often 46.1 µM), inactives show at the highest dose activity, negative = less viability, most hits filed as cytotoxic; actives 1.6% (n = 360,000); AID 686970;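 also: NT is the 2HG producing partner of a matched IDH1 knockdown line; potency is read from the fitted curve at half-maximal effect; 0% = DMSO-treated cells and -100% = media-only wells without cells; nearly all actives have a fitted effect of over 55% in size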
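HT-1080-NT fibrosarcoma cells (2HG-overproducing), 750 cells/well in RPMI with 5% FBS, dosed after 2 h and incubated 48 h at 37C. CellTiter-Glo luminescence normalized to DMSO and no-cell wells; concentration-response curves fitted and classed.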
IL1B secr inh: inhibitors of inflammasome signaling (IL-1 beta secretion) | THP-1 LPS/ATP IL-1B secretion, AlphaLISA, 16 h; stronger effect = lower value | activity change, % at 57.5 µM | actives 4.7% (n = 360,000) | AID 743279; in the data active = activity change below about -50%; inconclusive = mostly about -30% to -49%
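THP-1 cells pretreated 1 hr with compounds (up to 57.5 uM final), then stimulated with LPS (250 ng/mL final) plus ATP (1.25 mM final); secreted IL-1B measured by AlphaLISA after 16 hr, decreased signal indicating inhibition.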
TDP1 cell noCPT: qHTS for Inhibitors of human tyrosyl-DNA phosphodiesterase 1 (TDP1): qHTS in cells in absence of CPT | Potency, µM (series often up to 46.2 µM), inactives show at the top dose activity change, negative = growth inhibition, usual class: inhibitors | DT40 Tdp1-/- hTDP1 cells, no CPT, ATP luminescence, 48 h | actives 15% (n = 420,000); also: potency is read from the fitted curve at half-maximal effect; nearly all actives have a fitted effect of over 55% in size
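No-CPT arm: Tdp1-/-;hTDP1 DT40 cells (400/well) plus compounds, incubated ≥48 hr at 37 °C. Readout CellTiter-Glo luminescence.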
ELG1 DNA repair: ELG1-dependent DNA repair inhibition | HEK293T ELG1-luciferase reporter, luminescence, 16 h; DNA damage induced by 5-fluorouridine | Potency, µM (top dose mostly 46.1 µM), for the others: top-dose activity change, negative = inhibition, hits mostly inhibitors | actives 2.3% (n = 330,000) | AID 504467; also: potency is read from the fitted curve at half-maximal effect; nearly all actives have a fitted effect of over 55% in size
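Quantitative HTS, concentration-response format. 2,000 cells/well co-treated with 5-fluorouridine and compound, 16 hr in 5% CO2 at 37 °C; ONE-Glo luminescence read after 30 min.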
* = called active by the depositor; u = inconclusive; x = no result given; ! = repeats disagree; [ ] = remark or other dose. Unless noted, calls follow the shape of the dose curve; as a rule, active = well fitted curve in the direction sought with a large enough effect; inconclusive = small, poorly fitted or top-dose-only effect, or another doubt; inactive = no such curve, though single readings can be large; an effect the other way counts as inactive or inconclusive. Unless noted, % is scaled to controls: 0 for no effect and ±100 for the full control effect.

SMILES	TDP1 cell CPT	HT1080 IDH1KD tx	HT1080-NT tox	IL1B secr inh	TDP1 cell noCPT	ELG1 DNA repair
CCc1ccc(-c2nc(CS(=O)CC(=O)NCc3ccccc3)c(C)o2)cc1 (stereo not given)	-5%	-7%	-8%	15	-15%	10%
COc1ccc(C2c3[nH]c4ccccc4c3CCN2Cc2ccoc2)c(F)c1 (stereo not given)	u	-23%	u	0	16µM*	13%
COC(=O)c1ccccc1NC(=O)C1=C(C)C(=O)OC12CCCCCC2	18µM*	x	x	x	16µM*	x
CC1=C(c2ccc(C)c(C)c2)S(=O)(=O)N=C1N1CCC(C(=O)NCc2ccccc2C)CC1	-6%	x	x	x	-21%	x
CC[C@@H]1CC2=C(C(=O)OC(C)(C)O2)[C@H](c2ccc(F)cc2)O1	0%	18%	16%	0	0%	x
CC(C)(C)OC(=O)CC(S(=O)(=O)c1ccccc1)S(=O)(=O)c1ccccc1	1.3µM*	u	u	-51*	0.92µM*	x
CC(C)Oc1cc(F)ccc1-c1cc(C(=O)NCCc2ccncc2)[nH]n1	18µM*	23%	2%	-9	u	x
COc1ccc(CN2Cc3ccccc3OC(c3ccccc3OC)C2)cc1O (stereo not given)	3%[9.04 µM]	x	x	x	u	x
Cc1ccc(-n2c(=O)c3c4c(sc3n(Cc3cc(=O)n5ccccc5n3)c2=O)CCC4)cc1C	u	15%	-1%	6	u	-28%
COCC(=O)N1CCC[C@@]2(CCN(c3ccccn3)C2)C1	12%	x	x	x	3%	x
FC(F)(F)c1ccccc1Cc1c(-c2ccccc2)nc2ccc(Cl)cn12	u	-10%	-3%	-3	u	x
OC(COCc1ccc(Cl)cc1)CN1CCN(c2ccccn2)CC1 (stereo not given)	-17%	5%	8%	-7	u	-2%
CCc1nc2c(OCCC3CCCCC3)cccn2c1N(C)C(=O)c1ccc(C)cc1	15µM*	u	u	-99*	15µM*	x
Cc1cccc(-c2onc3ccc(C(=O)/C=C/N(C)C)cc23)c1	u	-6%	0%	-8	18µM*	u
O=C(COC(=O)c1ccc(-c2ccccc2)cc1)Nc1ccccc1-c1ccccc1	u	-12%	0%	0	10µM*	3%
COc1cccc2cc(C(=O)NCCN3CCOCC3)c(=O)oc12	-4%	0%	-2%	-10	-6%	10%
CCCCCN=Cc1c(C)[nH]n(-c2nc3ccccc3s2)c1=O	2.1µM*	5µM*	11µM*	-20	4.6µM*	u
NC(N)=N/N=C/c1ccc(Cl)c(Cl)c1	13µM*	u	u	-97*	16µM*	16%
Cc1ccccc1-c1cc2nc(Oc3cccc(F)c3)n(C)c(=O)c2s1	u	-1%	15%	-9	u	x
CC12CC(NC(=O)N1c1cccc(C(=O)N3CCCCC3)c1)c1ccccc1O2 (stereo not given)	0%	5%	-2%	21	27%	-7%
CCN(CC)N=Nc1ccc(S(=O)(=O)Nc2nc(C)cc(C)n2)cc1	8%	-4%	10%	13	-24%	-24%
COC(OC)C1(CCc2ccccc2)NC(=O)NC1=O (stereo not given)	-14%	16%	24%	-13	-1%	x
CCOC(=O)c1sc2nc(C)nc(NCCc3ccccn3)c2c1C	21µM*	4%	15%	-55*	21µM*	21µM*
CC(C)OCCCn1c(SCC(N)=O)nc2c(sc3ccccc32)c1=O	21µM*	x	x	x	u	x
CCCOc1cccn2c(N(C)C(=O)c3ccccc3F)c(CC)nc12	u	3%	u	47	u	x
SMILES	TDP1 cell CPT	HT1080 IDH1KD tx	HT1080-NT tox	IL1B secr inh	TDP1 cell noCPT	ELG1 DNA repair
Cc1ccc(NC(=O)c2ccccc2NS(=O)(=O)c2ccc(Cl)s2)cc1	23µM*	u	21µM*	-4	15µM*	u
CCOC(=O)c1ccc(NC(=O)C(CC)Sc2nnc3c4ccccc4n(C)c3n2)cc1 (stereo not given)	16µM*	x	x	x	18µM*	x
CN1C(=O)CSc2ccc(NC(=O)N3CCN(c4ccccc4)CC3)cc21	u	5%	21%	-8	u	u
O=C1NC(c2cccc3ccccc23)Nc2ccccc21 (stereo not given)	0.58µM*	0.73µM*	1.3µM*	39	0.92µM*	x
CCCCNC(=O)c1ccccc1SCC(=O)NC1CCCCCCC1	-24%	-1%	3%	14	-1%	0%
Cc1cccc(NCc2cc(Cl)ccc2O)n1	-26%	0%[9.24 µM]	u	-79*	-14%	14%
COc1cc(NC(=O)C2=C(N3CCOCC3)/C(=C\c3ccc(N(C)C)cc3)CCC2)cc(OC)c1OC	7.3µM*	29µM*	u	0	2.9µM*	u
CCOc1ccc(CNC(=O)C2CCN(S(=O)(=O)c3ccc4c(ccn4C)c3)CC2)cc1	u	x	x	x	-27%	x
COc1ccc(C(=O)/C=C/c2ccc(OC(=O)c3cc(OC)c(OC)c(OC)c3)cc2)cc1	u	u	u	-83*	21µM*	-1%
COc1ccc(CNC(=O)c2cc(-c3ccc(Br)s3)nc3ccccc23)c(OC)c1	u	x	x	x	15µM*	x
Cc1ccc(CNC(=S)NC2CCC(C(C)(C)C)CC2)cc1 (stereo not given)	u	-12%	7%	25	23µM*	-5%
COc1ccc(-c2[nH]ncc2/C=C(\C#N)C(=O)NC2CC2)cc1	u	7%	1%	-21	u	18µM*
O=C(O)C(S)[C@@H](S)C(=O)O (stereo not given in full)	-11%	x	x	x	-1%	x
CCn1cc(C(=O)N2CCN(c3cccc(C)c3)C(C)C2)c(=O)c2cc(S(=O)(=O)N3CCOCC3)ccc21 (stereo not given)	-15%	x	x	x	u	x
Cc1cc(C(=O)OC(C)C(=O)Nc2nc(-c3ccccc3)cs2)c(C)o1 (stereo not given)	-3%	-2%	u	10	-15%	-13%
O=C(NCCCN1CCOCC1)c1ccc2c(c1)N(Cc1ccccc1)CCS2	u	-29%	-16%	u	23µM*	26%
Cc1cccc(-c2oc3ccc(-c4ccc5c(c4)OCO5)cc3c2-c2ccc(OC3CCCCO3)cc2)c1 (stereo not given)	-19%	-3%	8%	4	-11%	x
